SMN2 splice enh = increases expression of the SMN2 splice variant; Potency, µM (titrated, usually from 46.1 µM), actives largely listed as activators; 210,000 compounds, 2.8% hits; HEK293 SMN2-luciferase splicing reporter, luminescence, 30-36 h; AID 1458; also: nearly all actives have a fitted effect of over 55% in size
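qHTS luciferase splicing reporter: luminescence rises when SMN2 exon 7 is included in transfected HEK293 cells. Compound exposure lasted 30-36 h at 37C, with 4.5 mM final sodium butyrate as control, followed by a ONE-Glo read.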
Rab9 promoter act = Rab9 promoter activation. 320,000 compounds, 2.8% hits. Huh7 Rab9 promoter-luciferase reporter, luminescence, 24 h. Potency, µM (top dose mostly 9.22 µM), actives largely listed as activators. AID 485297; also: nearly all actives have a fitted effect of over 60% in size
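Luminescence read-out: Huh7 cells stably expressing Rab9-luciferase, treated 24 h with compound at 37 °C, then lysed with luciferase reagent for 10 min at ambient before reading.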
FLuc counter = inhibits or activates purified firefly luciferase, miR-21 counter-screen; AID 588342; 360,000 compounds, 6.9% hits; Potency, µM (series often up to 57.5 µM), hits mostly inhibitors; purified FLuc, Km substrates, luminescence inhibition; also: nearly all actives have a fitted effect of over 55% in size
Target sequence (P08659 whole entry, looked up): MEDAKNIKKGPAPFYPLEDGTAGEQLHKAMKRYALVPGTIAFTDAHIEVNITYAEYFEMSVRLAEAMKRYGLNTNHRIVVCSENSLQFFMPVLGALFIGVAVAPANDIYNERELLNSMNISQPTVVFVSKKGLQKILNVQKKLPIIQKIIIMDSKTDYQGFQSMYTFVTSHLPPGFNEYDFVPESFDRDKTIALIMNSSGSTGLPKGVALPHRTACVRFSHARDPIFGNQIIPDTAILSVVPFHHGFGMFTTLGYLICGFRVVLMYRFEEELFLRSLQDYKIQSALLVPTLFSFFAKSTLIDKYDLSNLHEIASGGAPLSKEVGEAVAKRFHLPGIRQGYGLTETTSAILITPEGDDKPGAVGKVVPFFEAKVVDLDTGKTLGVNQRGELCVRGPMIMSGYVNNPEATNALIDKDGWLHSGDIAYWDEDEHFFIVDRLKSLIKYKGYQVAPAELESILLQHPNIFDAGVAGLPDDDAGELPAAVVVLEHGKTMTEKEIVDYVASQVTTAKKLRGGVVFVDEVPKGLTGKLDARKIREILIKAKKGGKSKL
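Purified P. pyralis luciferase (10nM final) with 10uM D-luciferin and 10uM ATP (Km levels) in 50mM Tris acetate pH 7.5, 10mM Mg acetate, 0.01% Tween-20, 0.05% BSA; qHTS 6-point titration, ~60 µM downward; luminescence read.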
Luc counter = blocks Kinase-Glo luciferase, a counter-screen artifact. Kinase-Glo luciferase, ATP luminescence, 8 min. Q27757. AID 1379. 200,000 compounds, 0.28% hits. Potency, µM (titrated, usually from 38.3 µM), hits mostly inhibitors; also: nearly all actives have a fitted effect of over 60% in size
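Recombinant Kinase-Glo luciferase, 10 uM ATP (linear range), luciferin; imidazole pH 7.2 / KCl / MgCl2 / Tween / BSA buffer; 8 min RT; luminescence.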
NPC1 promoter act = activators of NPC1 promoter; Huh7 NPC1 promoter luciferase reporter, 24 h; Potency, µM (highest dose often 9.22 µM), actives largely listed as activators; 320,000 compounds, 2.4% hits; AID 485313; also: nearly all actives have a fitted effect of over 60% in size
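Quantitative HTS used a cell-based reporter: Huh7 cells stably bearing the NPC1 promoter upstream of luciferase were treated with compounds for 24 h, and promoter activation was read as luminescence.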
ELG1 genotox = induces genotoxicity in HEK293T cells with luciferase-tagged ELG1; HEK293T ELG1-luciferase reporter, luminescence, 16 h; Potency, µM (highest dose often 46 µM), actives largely listed as activators; 330,000 compounds, 1.3% hits; AID 504466; also: nearly all actives have a fitted effect of over 60% in size
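ELG1-luciferase HEK293T cells, 2,000/well; compound pinned in; 16 hr, 37 °C, 5% CO2; ONE-Glo, 30 min RT; luminescence on CCD imager.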
Numbers stand for hits; - = inactive; ? = inconclusive; . = no result given; [ ] = dose if it differs, or a comment. Hits are enriched below; roughly 7.3% of the tested compounds scored in any of these assays. Calls follow the shape of the dose curve; as a rule, active = well fitted curve in the direction sought with a large enough effect; inconclusive = small, poorly fitted or top-dose-only effect, or another doubt; inactive = no such curve, though single readings can be large; an effect the other way counts as inactive or inconclusive.

SMILES	SMN2 splice enh	Rab9 promoter act	FLuc counter	Luc counter	NPC1 promoter act	ELG1 genotox
CCOc1ccccc1C(=O)Nc1cc2c(cc1N1CCCCC1)n(C)c(=O)n2C	-	.	-	.	.	.
COc1ccc(CC(=O)Nc2sc3c(c2C(=O)Nc2cccc(Cl)c2)CCCCC3)cc1	-	.	?	.	.	.
COCCN1C(=S)N[C@@H](c2ccccc2)C(C(=O)OC)=C1C	.	-	-	.	-	.
COc1cccc2c1Oc1ncccc1N(C(=O)CCC(=O)NCc1ccc(N(C)C)cc1)C2	.	.	-	.	.	.
Cc1ccc(C(=O)/C=C2\NCC(C)NC2=O)cc1 (stereo not drawn)	-	0.32µM	1.2µM	-	0.32µM	?
COc1ccc(-c2nc3sc(CCNC(=O)c4ccccc4C)c(C)n3n2)cc1	.	.	17µM	.	.	.
C/C=C(/C)C(=O)Nc1cccc(C2=NOC3(C2)C[C@@H](C(N)=O)N(C(=O)c2ccc(OC)cc2)C3)c1 (stereo partly drawn)	.	-	-	.	-	-
Cc1ccc(C(=O)O/N=C/C2=C(Cl)c3ccccc3CC2)cc1	-	-	23.9µM	-	-	-
Cc1cc(NC(=O)Nc2ccc(C)c(C)c2)no1	.	?	13µM	-	-	?
CC(=O)c1cccc(NC(=O)C(CC(C)C)NS(=O)(=O)c2ccc3c(c2)CCN3C(C)=O)c1 (stereo not drawn)	-	.	-	.	.	.
O=C(NC12CC3CC(CC(C3)C1)C2)c1ccc(-c2ccc(Cl)cc2)o1	16µM	3.2µM	?	-	?	?
COC(=O)Nc1ccc(OCc2ccccc2)cc1	13µM	2.8µM	-[2.3 µM]	-	?	?
O=C(c1ccc2c(c1)OCCO2)N(Cc1cccnc1)c1nc2c(Cl)cccc2s1	.	.	-	.	.	.
CCCNC(=O)C(=O)Nc1ccc(N(C)C)cc1	11µM	3.2µM	13µM	-	?	?
N/C(=N\OC(=O)C1CCCCC1)c1cccc([N+](=O)[O-])c1	-	-	10.7µM	-	-	?
COc1cc(/C=C/c2nc3ccc([N+](=O)[O-])cc3s2)ccc1OCC(=O)O	.	-	2.69µM	.	-	-
CCOC(=O)N1CCN(c2ncnc3c2cnn3-c2ccc(Cl)cc2)CC1	-	-	-	-	-	-
Cc1ccc(-c2csc(/C(C#N)=C/c3ccccc3Cl)n2)cc1	-	.	?	.	.	.
CC(C)(C)OC(=O)N1CCC(c2c(C(=O)N3CCN(c4ncccn4)CC3)cnn2-c2ccc(F)cc2)CC1	.	.	-	.	.	.
O=C(Nc1ccccc1)C1=C[C@H](c2ccc3c(c2)OCO3)C[C@H](OCCCCO)O1	.	-	15µM	.	-	-
Cc1csc(NC(=O)c2nc3nc(C)cc(C)n3n2)n1	11.2µM	3.98µM	21.3µM	-	3.55µM	?
Cc1ccc(F)cc1NC(=O)CCc1c(C)nn(-c2ccc(N3CCCC3)nn2)c1C	.	.	-	.	.	.
COc1ccc(NC(=O)c2ccc3c(=O)n4nc(Nc5ccccc5C)sc4nc3c2)cc1Cl	.	.	-	.	.	.
Cc1cccc(CSc2nc3cccnc3n2Cc2ccc(C(=O)NCc3ccco3)cc2)c1	.	.	19µM	.	.	.
COc1ccc(CC(=O)Nc2ccc(S(=O)(=O)Nc3nccs3)cc2)cc1	.	-	-	.	-	-
SMILES	SMN2 splice enh	Rab9 promoter act	FLuc counter	Luc counter	NPC1 promoter act	ELG1 genotox
Cc1ccc(-c2nn3c(C)nnc3c3ccccc23)cc1S(=O)(=O)NC(C)c1ccccc1 (stereo not drawn)	-	-	-	-	-	-
CC1CCC(NC(=O)c2cc3c(s2)CCCC3)CC1 (stereo not drawn)	.	?	12µM	.	?	?
COc1ccc(OC)c(NC(=O)c2ccc(NC(C)=O)cc2)c1	.	-	-	-	-	-
CCOC(=O)c1ccc(NC(=O)c2ccc(=O)n(Cc3cccc(C)c3)c2)cc1	.	.	-	.	.	.
CC(C)(C)c1ccc(CN(Cc2ccco2)c2cnc(S(C)(=O)=O)nc2C(=O)Nc2ccc(F)cc2)cc1	.	.	-	.	.	.
COc1ccc(/C=C/C(=O)Nc2ccccc2C(F)(F)F)cc1OC	.	-	-	.	-	-
COc1cc(Cl)ccc1OCc1cc(C(=O)N2C[C@@H]3CCC[C@H]2C3)no1	.	4µM	9.5µM	.	3.2µM	2.9µM
CCCC(=O)Nc1ccc(NC(=O)c2ccco2)c(OC)c1	?	?	15.1µM	-	?	?
CC(C)(C)SCCNC(=O)COc1ccccc1	-	-	-	-	-	-
CC(C)(C)C(=O)NC1(C(F)(F)F)C(=O)Nc2c1c(=O)[nH]c(=O)n2-c1ccccc1 (stereo not drawn)	-	.	-	.	.	.
COc1ccc(NC(=O)c2cccc(NC(=O)c3ccccc3)c2)c(OC)c1	.	-	19µM	.	-	-
COc1ccc(CCNC(=O)c2ccc(Cn3c(=O)c4cccn4c4cccnc43)cc2)cc1OC	.	.	-	.	.	.
COc1ccc(C(=O)N2CCN(c3nc4c(C)c(Cl)ccc4s3)CC2)c(OC)c1	.	.	-	.	.	.
Cc1ccc2c(=O)cc(C(=O)Nc3sc4c(c3C(N)=O)CCCC4)oc2c1	-	.	-	.	.	.
Cc1sc(NC(=O)c2ccco2)nc1-c1ccccc1	4.47µM	1.58µM	2.13µM	-	3.55µM	?
Cn1ccc(NC(=O)Nc2ccc(Cl)cc2Cl)n1	14.1µM	?	15.1µM	-	?	?
CCOC(=O)c1sc(NC(=O)c2ccc(C)o2)nc1C	13µM	-	6µM	?	-	5.8µM
Cc1ccc(S(=O)(=O)c2nnn(CC(=O)Nc3ccccc3C)c2N)cc1	-	.	-	.	.	.
CCOc1ccc(-c2nnc(SCc3nnc(-c4ccccc4)o3)n2-c2ccccc2F)cc1	-	-	26.9µM	-	-	-
Cc1ccc(C(=O)OCC(=O)c2cc(C)n(CC3CCCO3)c2C)cc1 (stereo not drawn)	-	2.2µM	4.3µM	-	2.2µM	?
CCSc1nnc(-c2ccc(OC)cc2)o1	11µM	2.8µM	7.6µM	-	2.8µM	7.1µM
Cc1cc(C)c2c(c1)C(=O)/C(=C/c1ccc(C(=O)O)cc1)CC2	.	-	19µM	.	-	-
Cc1cccc(-c2noc(-c3ccccc3C(=O)NCc3ccco3)n2)c1	.	?	9.5µM	.	?	-
COCC(=O)Nc1ccc(OCc2ccccc2)cc1	13µM	?	?	-	?	?
COc1cc(/C=C/c2cc(C(=O)O)c3ccccc3n2)cc(OC)c1O	-	-	9.53µM	-	-	-
SMILES	SMN2 splice enh	Rab9 promoter act	FLuc counter	Luc counter	NPC1 promoter act	ELG1 genotox
Cc1nnc(NC(=O)CSCc2cc(=O)c3cc(Cl)ccc3[nH]2)s1	.	.	-	.	.	.
CCCc1nc2ccccc2c(=O)n1/N=C/c1ccc(O)cc1	-	?	-	-	-	-
CCOC(=O)c1cc(C)sc1NC(=O)CN1CCN(C(=O)C2CCCO2)CC1 (stereo not drawn)	.	-	-	.	-	-
Cc1ccccc1Nc1oc(-c2ccccc2)nc1-c1cccs1	-	.	.	-	.	.
CCCC1CC(C(=O)N[C@H](C(C)O)C2OC(SC)[C@@H](O)C(O)C2O)N(C)C1 (stereo partly drawn)	-	.	.	-	.	.
COc1ccc(-n2ncc(C(=O)NCc3ccc4c(c3)OCO4)c2C2CCN(C(=O)OC(C)(C)C)CC2)cc1	.	.	-	.	.	.
O=C(NNC(=O)c1ccc(O)cc1O)c1ccc(-c2ccccc2)cc1	.	-	19µM	.	-	-
COc1ccc(OCc2cc(C(=O)NCc3cccc(C)n3)no2)c(Cl)c1	.	?	24µM	.	?	-
